High-throughput results as filed in PubChem BioAssay.
Only a selection was taken, and hits are over-represented in it overall.
SARS PLpro yeast – qHTS of Yeast-based Assay for SARS-CoV PLP; Potency, µM (top dose mostly 32.9 µM), for inactives: at the highest dose activity, positive = growth rescue, usual class: activators; S. cerevisiae expressing SARS-CoV PLpro, growth rescue; 330,000 compounds, 0.19% hits; further: potency means the concentration at half of the fitted maximal effect; 0% is about no effect; nearly all actives have a fitted effect of over 55% in size
Tb PYK inh – qHTS of Trypanosoma Brucei Inhibitors; TbPYK enzyme, Kinase-Glo Plus ATP luminescence, 45 min; pyruvate kinase (Trypanosoma brucei), Q57TT1; 410,000 compounds, 0.12% hits; Potency, µM (doses to about 76.8 µM), without a hit: at the highest dose activity, negative = inhibition, hits mostly inhibitors; active means well fitted curve in the direction sought with a large enough effect; an effect the other way counts as inactive or inconclusive; further: potency means the concentration at half of the fitted maximal effect; on the % scale 0 is the no-effect control and ±100 the full control effect; nearly all actives have a fitted effect of over 50% in size
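In this concentration-response screen, enzyme-free wells defined baseline while DMSO plates tracked drift. Each reaction combined TbPYK, substrate, compound and 130 uM ADP for 45 min at room temperature. Kinase-Glo Plus luminescence gave the signal.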
NS1 inh – qHTS Assay for Inhibitors of Influenza NS1 Protein Function. AID 2326, 2010. Potency, µM (highest dose often 46.1 µM), for inactives: at the highest dose activity, positive = more growth. 270,000 compounds, 0.4% hits; further: potency means the concentration at half of the fitted maximal effect; actives are rising curves; nearly all actives have a fitted effect of over 50% in size
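Growth recovery, yeast-based: influenza A NS1 expressed in S. cerevisiae causes slow growth, and suppressors are detected by OD600. The parent strain without NS1 is used as positive control.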
Shiga toxin inh – A qHTS for Small Molecule Inhibitors of Shiga Toxin; Vero cells, Shiga toxin protein synthesis inhibition reporter; inhibition, % at 38.7 µM; 290,000 compounds, 9.2% hits; in the data active means inhibition mostly above about 28%, no sharp cut-off; inactive means mostly below about 43%; further: 0% is about no effect
LmPK inh – qHTS Assay for Inhibitors of Leishmania Mexicana Pyruvate Kinase (LmPK). Q27686. purified LmPK, Kinase-Glo ATP luminescence, 1 h. Potency, µM (highest dose often 57.5 µM), for the others: at the highest dose activity change, negative = inhibition, actives largely listed as inhibitors. 290,000 compounds, 0.37% hits. AID 1721, 2009; active means well fitted curve in the direction sought with a large enough effect; an effect the other way counts as inactive or inconclusive; further: potency means the concentration at half of the fitted maximal effect; on the % scale 0 is the no-effect control and ±100 the full control effect
Target sequence (Q27686 whole entry, looked up): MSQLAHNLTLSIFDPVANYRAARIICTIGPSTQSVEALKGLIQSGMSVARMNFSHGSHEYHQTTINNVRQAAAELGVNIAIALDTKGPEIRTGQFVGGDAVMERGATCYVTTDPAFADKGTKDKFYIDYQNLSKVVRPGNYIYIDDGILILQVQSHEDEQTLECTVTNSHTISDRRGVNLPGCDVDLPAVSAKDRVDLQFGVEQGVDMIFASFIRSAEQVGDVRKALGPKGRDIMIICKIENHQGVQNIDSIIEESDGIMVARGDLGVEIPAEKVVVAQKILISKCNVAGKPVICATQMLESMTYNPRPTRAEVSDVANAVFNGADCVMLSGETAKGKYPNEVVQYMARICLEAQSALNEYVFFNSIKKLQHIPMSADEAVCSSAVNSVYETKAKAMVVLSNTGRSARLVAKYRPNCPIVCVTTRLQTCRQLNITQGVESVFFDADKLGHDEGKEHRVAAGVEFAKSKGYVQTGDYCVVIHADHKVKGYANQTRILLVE
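In 50 mM imidazole pH 7.2 with 7 mM MgCl2, LmPK (0.1 nM) turned over PEP (0.5 mM) and ADP (0.1 mM) for 1 h at room temperature. Luciferase read-out of ATP.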
Cycloheximide cs – Cycloheximide Counterscreen for Small Molecule Inhibitors of Shiga Toxin; cell reporter, cycloheximide protein synthesis inhibition counterscreen; max response, %; 300,000 compounds, 12% hits; in the data active means max response mostly above about 13%, no sharp cut-off; inactive means mostly below about 14%; further: read at 38.3 µM for the half of the compounds with a filed dose; 0% is about no effect
The depositor's hits bear a star. Unless noted, the call rests on the fitted dose curve.

Screening Cc1ccc(F)cc1NC(=O)CCc1c(C)nn(-c2ccc(N3CCCCC3)nn2)c1C returned SARS PLpro yeast -1.2%, Tb PYK inh -0.6%, NS1 inh -14.6%, Shiga toxin inh 24.4, LmPK inh 3.8% and Cycloheximide cs 30.8*.
O=C(COCc1cc(-c2cccs2)on1)N1CCN(c2cccc(Cl)c2)CC1 was read as Tb PYK inh 1.4%.
For Cc1ccc(-n2ncc3c(N4CCCC(C)C4)ncnc32)c(C)c1 (stereo not drawn) the results were SARS PLpro yeast -1.8%, Tb PYK inh 0.4%, NS1 inh 5.1%, Shiga toxin inh 82.6*, LmPK inh 1.7% and Cycloheximide cs 64.9*.
Fc1ccc(C(c2nnc(-c3ccccc3)o2)N2CCN(c3ccccc3)CC2)c(Cl)c1 (stereo not drawn) was read as Tb PYK inh 1.7%.
For Cn1c(NN=O)nc2ccccc21 the results were SARS PLpro yeast 0.0%, Tb PYK inh -14.0%, NS1 inh 7.2%, Shiga toxin inh 48.5*, LmPK inh 0.0% and Cycloheximide cs 28.3*.
Cc1ccc(C(=O)NNC(=S)NC(=O)c2ccccc2)cc1 was read as Tb PYK inh -11.9%.
`COCCNC(=O)CCCn1c(SCC(=O)c2ccc(F)cc2)nc2c(sc3ccccc32)c1=O` gave Tb PYK inh 4.2%.
Screening CCOc1ccccc1CNC(=O)c1cnc2sc(N3CCCC3)nn2c1=O returned Tb PYK inh 5.5%.
Screening COc1ccc(-c2cn(Cc3ccc4ccccc4c3)nn2)cc1 returned SARS PLpro yeast 6.1%, Tb PYK inh 1.4%, NS1 inh 19.4%, Shiga toxin inh -6.1, LmPK inh 3.6% and Cycloheximide cs 0.6.
For CCOC(=O)c1nnsc1-c1ccc(-c2snnc2C(=O)OCC)cc1 the results were SARS PLpro yeast 5.8%, Tb PYK inh -1.5%, NS1 inh 5.8%, Shiga toxin inh -5.1, LmPK inh -5.8% and Cycloheximide cs -7.5.
Screening COc1ccc(C(=S)N2CCOCC2)cc1OS(=O)(=O)c1ccccc1[N+](=O)[O-] returned SARS PLpro yeast -2.9%, Tb PYK inh -24.9%, NS1 inh -10.9%, Shiga toxin inh 45.7, LmPK inh 0.2% and Cycloheximide cs 28.0*.
`CC(/C=C/c1ccccc1)=N/NC(=O)CNC(=O)c1ccccc1F` gave SARS PLpro yeast 0.8%, Tb PYK inh -0.9%, Shiga toxin inh 16.2, LmPK inh 3.4% and Cycloheximide cs 22.2.
Screening CSc1ccccc1NC(=S)NCc1ccc(Cl)cc1 returned SARS PLpro yeast 14.7%, Tb PYK inh -2.0%, NS1 inh -17.1%, Shiga toxin inh 151.0*, LmPK inh -3.6% and Cycloheximide cs 37.2*.
For CN(c1ccccc1)S(=O)(=O)c1cccc(NS(=O)(=O)c2cccc(C(=O)O)c2)c1 the results were SARS PLpro yeast 0.4% and Tb PYK inh -1.0%.
For COc1ccc(C(=O)NCCc2ccc(F)cc2)cc1OC the results were SARS PLpro yeast -1.9%, Tb PYK inh -1.2%, NS1 inh -4.0%, Shiga toxin inh 24.6, LmPK inh -0.7% and Cycloheximide cs 26.6*.
For Cc1ccc(NC(=O)c2cncc(Br)c2)cc1S(=O)(=O)N(C)C the results were SARS PLpro yeast 17.0%, Tb PYK inh -7.0%, NS1 inh 19.5%, Shiga toxin inh 99.0*, LmPK inh -1.6% and Cycloheximide cs 38.0*.
COCCC(=O)N1CCCC(CCC(=O)NCc2ccc(F)c(F)c2)C1 (stereo not drawn) was read as SARS PLpro yeast -0.7%, Tb PYK inh 0.5%, NS1 inh 0.0%, Shiga toxin inh 79.4*, LmPK inh 1.0% and Cycloheximide cs 16.9*.
`N#C[C@@H]1[C@@H]2C(=O)N(c3ccc4c(c3)OCCO4)C(=O)[C@@H]2C2c3ccccc3C=CN21` (stereo partly drawn) gave SARS PLpro yeast -13.0%, NS1 inh 26.0%, Shiga toxin inh 29.7*, LmPK inh 7.1% and Cycloheximide cs 15.6.
`O=S(CC1CC1(Cl)Cl)CC1CC1(Cl)Cl` (stereo not drawn) gave SARS PLpro yeast -13.4%, Tb PYK inh 1.8%, NS1 inh 8.0%, Shiga toxin inh -6.7, LmPK inh -1.0% and Cycloheximide cs 4.1.
`CCOC(=O)Cc1csc(N/N=C\c2ccc(N(C)C)cc2)n1` gave SARS PLpro yeast 11.7%, Tb PYK inh -9.3%, NS1 inh 7.4%, Shiga toxin inh 63.7*, LmPK inh -2.9% and Cycloheximide cs 24.0*.
For CCCN1CCC(=O)N([C@H](CSc2ccc(OC)cc2)Cc2ccccc2)CC1 the results were SARS PLpro yeast 4.2%, Tb PYK inh 4.4%, NS1 inh 6.6%, Shiga toxin inh -6.0, LmPK inh 2.1% and Cycloheximide cs -1.4.
For Cc1ccc(-n2nc(-c3ccc(OC(F)(F)F)cc3)cc2N)cc1C the results were SARS PLpro yeast -1.9%, Tb PYK inh 0.4%, NS1 inh 18.1%, Shiga toxin inh 33.2, LmPK inh -4.1% and Cycloheximide cs 14.9*.
Cc1ccc(-n2c(CNCc3ccc(F)cc3)nc3ccccc3c2=O)cc1 was read as SARS PLpro yeast -1.3%, Tb PYK inh -17.1%, NS1 inh 24.5%, Shiga toxin inh 13.6, LmPK inh -0.9% and Cycloheximide cs 15.4*.
Screening O=C(NC1c2ccccc2Oc2ccccc21)c1ccc([N+](=O)[O-])cc1 returned Tb PYK inh 0.9%.
`Cc1oc(-c2ccc3c(c2)OCCO3)cc1C(=O)NCC(=O)O` gave SARS PLpro yeast -2.4%, Tb PYK inh -20.1%, NS1 inh 0.6%, Shiga toxin inh -9.7, LmPK inh -0.6% and Cycloheximide cs -3.4.
Screening CCCCCCCCN1C(=O)[C@H](CC(=O)NCc2cccc(C(F)(F)F)c2)C[C@@]2(C(=O)OC)CCCCC=C12 returned Tb PYK inh -0.2%.
`COc1cccc(CNc2cnc3ccccc3c2)c1O` gave SARS PLpro yeast -2.5%, Tb PYK inh -8.6%, NS1 inh 5.1%, Shiga toxin inh 44.3*, LmPK inh -1.8% and Cycloheximide cs 30.1*.
For COc1ccccc1/C=C/C(=O)Nc1cccc(C(C)=O)c1 the results were SARS PLpro yeast -1.0%, Tb PYK inh -1.8%, NS1 inh -6.8%, Shiga toxin inh 65.3*, LmPK inh -1.0% and Cycloheximide cs 44.5*.
CCC(=O)O[C@]1(C(=O)CCl)[C@@H](C)CC2C3C[C@H](F)C4=CC(=O)C=CC4(C)[C@@]3(F)C(O)CC21C (stereo partly drawn) was read as Tb PYK inh -4.6%.
